Reference: PubChem BioAssay (NCI)
This is part of a sample that, as a whole, favours compounds with a hit. Of some 83,000 tested, about 20% had one in any assay.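 Method: cells in 96-well plates; compound added at one concentration; 48 h incubation; percent growth measured; values under 10 scored active.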 Active and inactive are the calls of the source.

What was measured:
Test in all cases: NCI-60 one-dose screen, 48 h (100 = growth as untreated, 0 = no growth, -100 = all killed)
Conditions in all cases: 10 µM unless noted
[1] = tested on: NCI-H23 lung
[2] = tested on: NCI-H226 lung
[3] = tested on: NCI-H322M lung
[4] = tested on: HOP-62 NSCLC
[5] = tested on: NCI-H460 lung
[6] = tested on: HOP-92 NSCLC
[7] = tested on: NCI-H522 lung
[8] = tested on: A549/ATCC NSCLC
[9] = tested on: 786-0 renal
[10] = tested on: COLO 205 colon

Measured: growth

CSc1ccc2c(c1)c(CCN)c(C)n2Cc1ccc(Cl)c(Cl)c1
active: [1] -89.7% | [2] -59.8% | [3] -83% | [4] -78.2% | [5] -70.6% | [6] -91.6% | [7] -76.5% | [8] -77.9% | [9] -76.1% | [10] -75.8%

O=c1n(Cc2ccc3ccccc3c2)ccn1Cc1ccc2ccccc2c1
inactive: [1] 91% | [2] 91.5% | [3] 86.3% | [4] 66% | [5] 85.7% | [6] 83.1% | [7] 46.8% | [8] 82.9% | [9] 95.8% | [10] 96.1%

CNc1nc2c(s1)C(c1cc(F)ccc1F)CC(=O)N2 (stereo not given)
inactive: [1] 85.9% | [2] 84.8% | [3] 92.2% | [4] 69.1% | [5] 82.3% | [6] 85.5% | [7] 51.3% | [8] 87% | [9] 83.9% | [10] 83.7%

CCOc1ccc2nc(SCc3nc4n(n3)S(=O)(=O)c3ccccc3N4C)sc2c1
inactive: [1] 13.2% | [2] 32% | [3] 38.6% | [5] 38.2% | [7] 22.6% | [8] 24% | [10] 23.3%
active: [4] -42.9% | [6] -14% | [9] -33.3%

COc1ccc(OC)c(/C=C2\Oc3cc(OCCN4CCC(Cc5ccccc5)CC4)ccc3C2=O)c1
inactive: [1] 88.1% | [2] 91% | [3] 94% | [4] 94.4% | [5] 82.2% | [6] 55.2% | [7] 86.6% | [8] 92% | [9] 77.6% | [10] 25.3%

CN1C(=O)CNC(=O)[C@H](NC(=O)c2nc3ccccc3cc2O)CSSC[C@H]1C(=O)NCCCc1nc2ccccc2cc1O
inactive: [1] 67.2% | [2] 85.8% | [3] 70.6% | [4] 81.8% | [5] 13.4% | [6] 120% | [7] 60.4% | [8] 48.3% | [9] 113%
active: [10] -9.63%

CCOC(=O)C1=C(N)Oc2c(sc3c(C)cccc23)C1c1ccc(OC)cc1 (stereo not given)
inactive: [1] 46.4% | [2] 55.2% | [3] 50.9% | [4] 34.4% | [5] 21.9% | [6] 66.1% | [7] 17.1% | [8] 42.7% | [9] 49.3% | [10] 118%

COC1=C(C)C(=O)c2c(c(CCCl)c3n2CCC3O)C1=O (stereo not given)
active: [1] -16.8% | [2] -30.8% | [3] -4.2% | [4] -11.2% | [5] 4.7% | [7] -46.1% | [8] 4.42% | [9] -21% | [10] -59.2%
inactive: [6] 103%

CCCCC1CCCC12NC(=O)NC2=O (stereo not given)
inactive: [1] 99.3% | [2] 88.5% | [3] 98.3% | [4] 99.3% | [5] 117% | [6] 93.6% | [7] 106% | [8] 117% | [9] 105% | [10] 120%

CN1CCN(c2ccc(-c3cnc4c(-c5csc6ccccc56)cnn4c3)cc2)CC1
active: [2] -5.69% | [4] -35.2% | [5] -78.2% | [6] 0.36% | [7] -60.8% | [8] -76.9% | [9] -68.5% | [10] -80.9%
inactive: [1] 14.3% | [3] 10.2%

C[C@]12CC[C@@H]3c4cc(OC(F)F)c(OS(N)(=O)=O)cc4CC[C@H]3[C@@H]1CC[C@@H]2O
inactive: [1] 24.5% | [2] 54.9% | [3] 42.4% | [4] 38.7% | [5] 12.1% | [6] 58.6% | [7] 19.8% | [8] 29.5% | [9] 42.3% | [10] 12.4%

c1ccc2cc(C[n+]3ccn(CCCCCCCCCCCCn4cc[n+](Cc5ccc6ccccc6c5)c4)c3)ccc2c1
active: [1] -80.3% | [2] -42.1% | [3] -18.4% | [4] -58% | [5] -69.9% | [6] -68.2% | [7] -74.2% | [8] -74.2% | [9] 1.28% | [10] -67.5%

NCCCNc1nc2ccccc2c2c(=O)c3cccc(F)c3sc12
inactive: [1] 50.5% | [2] 64.1% | [3] 46.8% | [4] 48.1% | [6] 35.8% | [7] 38.7% | [8] 24% | [9] 52.6%
active: [5] -57% | [10] -43.7%
